The source made the active and inactive calls.
How the values were obtained:
[1] = tested on: Plasmodium falciparum Sir2 (PF13_0152, Sir2A); assay: Plasmodium falciparum Sir2A binding compounds – biochemical, small-molecule microarray, 635 nm fluorescence, primary screen (AID 1098); conditions: fluorescence 635 nm, higher = more signal;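 also: score merges spot fluorescence intensity with its signal-to-noise ratio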
[2] = probe aDKK1 binding to arrayed compounds – biochemical, biotinylated probe, 635/667 nm fluorescence, primary screen (AID 1099); conditions: small-molecule microarray, higher = more signal;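 also: score merges 667nm spot fluorescence with signal to noise across triplicate slides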
[3] = probe aCHRDL2 binding to arrayed compounds – biochemical, biotinylated probe, 635/667 nm fluorescence, primary screen (AID 1100); conditions: small-molecule microarray, higher = more signal
[4] = change in splice reporter luminescence, either direction, cell-based, HEK293, spliceosome inhibition project, primary screen (AID 1101); conditions: HEK293 splicing luciferase reporter, 24 h, higher = more signal, called active from +8 up or from −8 down;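 also: HEK293 cells carrying a splicing-competent luciferase reporter gene; test concentration not given here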
[5] = target: Fibroblast growth factor 10 (Homo sapiens) (UniProt O15520); assay: compounds binding fibroblast growth factor 10 – biochemical, small-molecule microarray, 635 nm fluorescence, primary screen (AID 1102); conditions: FGF10 binding, fluorescence 635 nm, higher = more signal
Sequence of Fibroblast growth factor 10 (Homo sapiens) (O15520 whole entry, looked up): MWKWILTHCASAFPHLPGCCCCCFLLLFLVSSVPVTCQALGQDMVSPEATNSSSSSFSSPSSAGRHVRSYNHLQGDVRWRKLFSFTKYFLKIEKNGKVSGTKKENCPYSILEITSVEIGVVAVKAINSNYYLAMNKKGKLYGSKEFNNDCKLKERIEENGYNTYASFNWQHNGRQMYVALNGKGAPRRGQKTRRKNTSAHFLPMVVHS

[6] = tested on: glycogen synthase kinase-3 (GSK3A per assay name; protocol says GSK3B); assay: compounds binding glycogen synthase kinase-3 – biochemical, small-molecule microarray, 635 nm fluorescence, GSK3A, primary screen (AID 1103); conditions: fluorescence 635 nm, higher = more signal; also: the record names both GSK3A and GSK3B
[7] = target: Epidermal growth factor receptor (Homo sapiens) (UniProt P00533); assay: compounds binding epidermal growth factor receptor – biochemical, small-molecule microarray, 635 nm fluorescence, primary screen (AID 1104); conditions: EGFR binding, higher = more signal;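 also: score merges 667 nm emission intensity with spot signal to noise over triplicate slides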
Sequence of Epidermal growth factor receptor (Homo sapiens) (P00533 whole entry, looked up): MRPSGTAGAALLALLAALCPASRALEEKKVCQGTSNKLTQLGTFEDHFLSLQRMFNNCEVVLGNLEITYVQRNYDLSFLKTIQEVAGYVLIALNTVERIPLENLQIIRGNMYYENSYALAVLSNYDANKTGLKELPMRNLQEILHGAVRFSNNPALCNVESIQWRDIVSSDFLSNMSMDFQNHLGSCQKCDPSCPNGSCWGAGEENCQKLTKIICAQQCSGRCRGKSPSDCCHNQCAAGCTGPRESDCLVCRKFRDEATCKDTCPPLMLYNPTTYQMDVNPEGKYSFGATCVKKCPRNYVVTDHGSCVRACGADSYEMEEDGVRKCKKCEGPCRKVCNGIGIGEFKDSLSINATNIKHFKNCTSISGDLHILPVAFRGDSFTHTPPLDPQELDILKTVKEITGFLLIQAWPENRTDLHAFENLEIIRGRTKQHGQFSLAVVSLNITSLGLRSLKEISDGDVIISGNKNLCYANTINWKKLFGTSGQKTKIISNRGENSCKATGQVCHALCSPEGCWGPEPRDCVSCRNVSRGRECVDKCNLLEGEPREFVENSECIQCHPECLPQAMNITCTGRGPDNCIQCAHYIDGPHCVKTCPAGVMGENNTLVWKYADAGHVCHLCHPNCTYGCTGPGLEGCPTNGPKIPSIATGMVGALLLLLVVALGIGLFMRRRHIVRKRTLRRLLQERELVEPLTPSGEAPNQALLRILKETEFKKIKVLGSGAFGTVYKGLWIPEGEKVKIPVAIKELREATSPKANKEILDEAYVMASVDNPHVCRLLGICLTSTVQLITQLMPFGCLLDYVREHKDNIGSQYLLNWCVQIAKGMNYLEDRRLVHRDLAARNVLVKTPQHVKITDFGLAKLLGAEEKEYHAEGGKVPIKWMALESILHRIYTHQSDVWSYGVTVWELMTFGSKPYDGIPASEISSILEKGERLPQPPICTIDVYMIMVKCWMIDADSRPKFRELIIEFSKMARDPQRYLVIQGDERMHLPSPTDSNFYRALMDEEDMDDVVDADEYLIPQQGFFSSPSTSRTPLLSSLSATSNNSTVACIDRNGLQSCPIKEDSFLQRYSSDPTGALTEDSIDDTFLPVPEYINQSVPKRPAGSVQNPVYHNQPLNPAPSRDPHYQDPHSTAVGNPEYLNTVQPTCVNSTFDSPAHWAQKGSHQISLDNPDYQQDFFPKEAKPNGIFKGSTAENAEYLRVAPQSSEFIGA

[8] = target: Follistatin-related protein 3 (Homo sapiens) (UniProt O95633); assay: compounds binding follistatin-related protein 3 – biochemical, small-molecule microarray, 635 nm fluorescence, primary screen (AID 1105); conditions: FSTL3 binding, higher = more signal;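 also: score merges emission near 667 nm and signal to noise per printed spot across three slides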
Sequence of Follistatin-related protein 3 (Homo sapiens) (O95633 whole entry, looked up): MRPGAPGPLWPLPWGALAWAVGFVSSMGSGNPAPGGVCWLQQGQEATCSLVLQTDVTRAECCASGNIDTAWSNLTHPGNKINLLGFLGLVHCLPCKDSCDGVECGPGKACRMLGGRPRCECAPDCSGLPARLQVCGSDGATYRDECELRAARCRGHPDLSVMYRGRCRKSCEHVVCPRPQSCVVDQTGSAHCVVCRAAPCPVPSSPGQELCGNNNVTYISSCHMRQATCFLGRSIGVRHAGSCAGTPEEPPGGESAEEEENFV

[9] = target: Dickkopf-related protein 1 (Homo sapiens) (UniProt O94907); assay: small molecules binding DKK1 protein – biochemical, small-molecule microarray, 635 nm fluorescence scan, primary screen (AID 1106); conditions: higher = more signal;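 also: score merges emission near 667 nm with signal to noise over three replicate slides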
Sequence of Dickkopf-related protein 1 (Homo sapiens) (O94907 whole entry, looked up): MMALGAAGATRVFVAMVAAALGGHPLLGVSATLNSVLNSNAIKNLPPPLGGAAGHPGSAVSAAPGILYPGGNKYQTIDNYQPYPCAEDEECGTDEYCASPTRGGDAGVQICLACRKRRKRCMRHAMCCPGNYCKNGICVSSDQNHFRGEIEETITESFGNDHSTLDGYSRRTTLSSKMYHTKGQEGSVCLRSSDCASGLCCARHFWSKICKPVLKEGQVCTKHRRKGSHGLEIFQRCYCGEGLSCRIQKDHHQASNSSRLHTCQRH

[10] = tested on: Inhibin beta A chain (activin A); assay: small molecules binding activin A – biochemical, small-molecule microarray, 635 nm fluorescence scan, primary screen (AID 1107); conditions: INHBA, higher = more signal;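 also: mouse activin A protein probed at 4.33 µg/mL on printed slides; score merges bound-protein fluorescence near 667 nm with spot signal-to-noise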
[11] = tested on: Human papillomavirus type 1a protein E7 (residues 44-93); assay: small molecules binding HPV E7 44-93 – biochemical, small-molecule microarray, residues 44-93, 635 nm fluorescence, primary screen (AID 1108); conditions: fluorescence 635 nm, higher = more signal;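 also: E7 fragment applied at 1 µg/mL in TBST for 1 h at 4 C; score combines spot fluorescence with its signal to noise ratio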
[12] = hepatitis C replication reporter changes, two-sided – Huh7 cells, luciferase reporter, HCV replication inhibitor project, primary screen (AID 1109); conditions: Huh7 HCV replicon luciferase reporter, 48 h; higher = more signal;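 also: huh7 hepatoma cells harbouring a luciferase neomycin HCV replicon reporter; luciferase luminescence as measure of HCV replicon replication; test concentration not given here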
[13] = target: Left-right determination factor 2 (Homo sapiens) (UniProt O00292); assay: small molecules binding LEFTY2 protein – biochemical, small-molecule microarray, 635 nm fluorescence scan, primary screen (AID 1110); conditions: higher = more signal
Sequence of Left-right determination factor 2 (Homo sapiens) (O00292 whole entry, looked up): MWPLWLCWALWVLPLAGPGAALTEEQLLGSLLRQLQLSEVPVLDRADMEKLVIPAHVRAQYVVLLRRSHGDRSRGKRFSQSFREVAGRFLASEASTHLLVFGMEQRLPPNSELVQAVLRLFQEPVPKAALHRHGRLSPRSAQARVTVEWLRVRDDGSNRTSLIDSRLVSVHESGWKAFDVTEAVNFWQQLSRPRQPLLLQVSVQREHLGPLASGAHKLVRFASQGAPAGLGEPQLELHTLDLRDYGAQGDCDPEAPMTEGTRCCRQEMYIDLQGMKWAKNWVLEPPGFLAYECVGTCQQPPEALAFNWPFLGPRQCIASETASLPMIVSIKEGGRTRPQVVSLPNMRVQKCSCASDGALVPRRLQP

[14] = target: Calmodulin-1 (Homo sapiens) (UniProt P0DP23); assay: small molecules binding calmodulin-1 with EGTA – biochemical, small-molecule microarray, Cy5-labelled CALM1, profiling panel (AID 1111); conditions: Cy5-CALM1 binding fluorescence, higher = more signal;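 also: labelled calmodulin applied in Tris saline Tween buffer holding calcium plus EGTA and DTT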
[15] = target: Calmodulin-1 (Homo sapiens) (UniProt P0DP23); assay: small molecules binding Ca-loaded calmodulin-1 – biochemical, small-molecule microarray, Cy5-labelled CALM1, plus calcium, artefact control for SMM control-protein annotation, profiling panel (AID 1112); conditions: Cy5-CALM1 binding fluorescence, higher = more signal;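 also: score merges spot fluorescence with signal to noise from triplicate slides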
[16] = probe aWnt5a binding to arrayed compounds – biochemical, biotinylated probe, 635/667 nm fluorescence, primary screen (AID 1113); conditions: small-molecule microarray, higher = more signal;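 also: score merges 667 nm fluorescence intensity with signal-to-noise per printed feature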
[17] = probe aShh binding to arrayed compounds – biochemical, biotinylated probe, 635/667 nm fluorescence, primary screen (AID 1114); conditions: small-molecule microarray, higher = more signal;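 also: probe is biotin-labelled aShh protein from a stem cell growth factor screen; measures binding of labelled protein to compounds printed on the slide; score merges feature fluorescence at 667 nm with signal-to-noise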
[18] = probe aNog binding to arrayed compounds – biochemical, biotinylated probe, 635/667 nm fluorescence, primary screen (AID 1115); conditions: small-molecule microarray, higher = more signal;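 also: probe is biotinylated aNog protein used at 0.15 µg/mL for 1 h at 4 C; z-score combines 667 nm fluorescence of each spot with its signal to noise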
[19] = target: Torsin-1A-interacting protein 1 (Homo sapiens) (UniProt Q5JTV8); assay: compound microarray binding of lysate hLAP1 – cell lysate, small-molecule microarray, COS7 lysate, 635/667 nm fluorescence, primary screen (AID 1116); conditions: 635 nm fluorescence, higher = more signal
Sequence of Torsin-1A-interacting protein 1 (Homo sapiens) (Q5JTV8 whole entry, looked up): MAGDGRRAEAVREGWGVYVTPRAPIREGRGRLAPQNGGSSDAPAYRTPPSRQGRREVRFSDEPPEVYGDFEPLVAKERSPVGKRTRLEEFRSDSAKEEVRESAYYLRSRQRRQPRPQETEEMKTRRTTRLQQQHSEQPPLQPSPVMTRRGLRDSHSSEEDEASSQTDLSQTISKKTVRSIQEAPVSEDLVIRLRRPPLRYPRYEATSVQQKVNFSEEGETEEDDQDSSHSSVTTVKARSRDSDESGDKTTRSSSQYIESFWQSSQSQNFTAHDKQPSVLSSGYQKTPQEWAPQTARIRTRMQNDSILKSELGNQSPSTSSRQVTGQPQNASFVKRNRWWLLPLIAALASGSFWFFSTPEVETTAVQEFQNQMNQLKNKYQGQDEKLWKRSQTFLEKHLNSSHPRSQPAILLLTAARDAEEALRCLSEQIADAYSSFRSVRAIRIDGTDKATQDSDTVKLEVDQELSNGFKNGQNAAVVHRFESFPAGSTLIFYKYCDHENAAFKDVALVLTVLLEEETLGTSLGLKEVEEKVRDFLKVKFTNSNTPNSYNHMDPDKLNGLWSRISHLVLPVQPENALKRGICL

[20] = target: Alpha-bungarotoxin (Bungarus multicinctus) (UniProt P60615); assay: compounds binding labelled alpha-BTX control protein – biochemical, small-molecule microarray, Alexa647 label, 635/667 nm fluorescence, artefact control for SMM control protein annotation, profiling panel (AID 1117); conditions: alpha-BTX-A647 binding fluorescence, higher = more signal
Sequence of Alpha-bungarotoxin (Bungarus multicinctus) (P60615 whole entry, looked up): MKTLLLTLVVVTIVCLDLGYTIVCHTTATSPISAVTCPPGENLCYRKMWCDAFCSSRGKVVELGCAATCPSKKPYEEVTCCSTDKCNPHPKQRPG

SMILES	composite z-score [1]	composite z-score [2]	composite z-score [3]	z-score [4]	composite z-score [5]	composite z-score [6]	composite z-score [7]	composite z-score [8]	composite z-score [9]	composite z-score [10]	composite z-score [11]	z-score [12]	composite z-score [13]	composite z-score [14]	composite z-score [15]	composite z-score [16]	composite z-score [17]	composite z-score [18]	composite z-score [19]	composite z-score [20]
C=CC[C@]1(C(=O)NCC(O)CO)N=C(c2ccc(OCCCO)cc2)O[C@H]1c1ccccc1N=[N+]=[N-] (stereo not given in full)	0.939	0.731	1.28	-0.789 (inactive)	0.258	-0.216	-0.0496	-0.291	-0.379	1.42	1.14	-0.0862	-0.571	1.64	0.479	0.106	1.09	1.68	2.75	-0.0575
CC(C)CCC[C@@H](C)[C@H]1CC[C@@]2(C)C3=C(CC[C@]12C)[C@@]1(C)CC[C@H](OC(=O)c2ccc(N)cc2)C(C)(C)C1CC3 (stereo not given in full)	0.347	-0.285	-0.761	-0.925 (inactive)	0.331	0.833	0.614	0.587	1.4	-0.023	0.609	0.0533	1.2	-0.137	-0.674	-0.0545	0.768	-0.427	0.282	0.0506
COCCCNC(=O)[C@@]1(Cc2ccccc2I)c2ccccc2C(=O)N(Cc2ccccc2Cl)[C@H]1c1ccc(CO)cc1	0.506	0.0418	-0.261	-0.964 (inactive)	-0.0568	0.575	-0.0316	0.3	0.186	0.712	1.16	-1.36	0.365	1.32	0.101	0.0101	-0.154	-0.364	0.164	0.752
C=CCOC(=O)[C@@H]1[C@H]2C(=O)O[C@H](c3ccccc3)[C@H](c3ccccc3)N2[C@H](c2ccc(OCCOC(=O)[C@@H]3C[C@@H]4C(=O)N[C@@H](CCCCNC(C)=O)C(=O)N4[C@@H]3c3ccc(O)cc3)cc2)[C@@]12C(=O)Nc1ccc(I)cc12	1.58	-0.219	-0.249	0.0887 (inactive)	1.43	1.27	1.12	1.35	0.616	0.499	1.41	-0.66	0.722	0.743	-0.342	-0.0684	0.0098	-0.192	0.6	0.831
O=C(NCc1ccccc1)[C@]1(Cc2ccccc2)N=C(c2ccc(OCCCO)cc2)O[C@@H]1c1ccccc1	-0.0602	0.857	0.75	-0.0706 (inactive)	0.154	0.789	0.178	-0.11	-0.565	0.672	1.4	-2.58	-0.126	2.01	1.1	-0.13	-0.305	0.044	0.652	0.351
COC(=O)[C@@]1(Cc2ccc(OC)cc2)[C@H]2c3cc(C(=O)N4CCCC4)n(Cc4ccc(C)o4)c3C[C@H]2CN1C(=O)c1ccccc1	1.34	0.839	0.751	-0.293 (inactive)	1.24	1.09	0.232	1.32	-0.0427	1.19	1.2	-3.68	-0.242	0.493	0.0918	0.457	0.444	-0.504	0.762	0.287
CCOC(=O)C1=CC[C@@H](c2cccc(Br)c2)N(S(=O)(=O)c2ccc(C)cc2)[C@H]1c1ccc([N+](=O)[O-])cc1	1.47	0.448	-0.0145	-0.183 (inactive)	1.2	0.356	0.877	1.32	0.82	0.784	1.42	-0.802	0.868	0.855	0.69	0.0433	-0.138	0.822	1.1	1.05
COC(=O)[C@@]1(Cc2ccc(OC)cc2)[C@H]2c3cc(C(=O)N(C)C)n(CCF)c3C[C@H]2CN1C(=O)c1ccccc1	1.17	1.23	0.923	-0.674 (inactive)	0.601	1.14	0.185	1.03	-0.123	0.854	0.528	-1.83	0.216	2.13	1.02	0.027	0.675	1.82	1.01	1.79
COC(=O)[C@@]1(Cc2ccccc2N=[N+]=[N-])N=C(c2ccc(OCCCO)cc2)O[C@H]1c1ccccc1	1.34	0.0665	0.87	2.25 (inactive)	0.818	-0.253	-0.285	0.666	-0.385	0.575	1.34	-3.38	-0.319	0.694	0.278	0.0136	0.0121	-0.466	1.37	0.873
C=CCN1C(=O)[C@@]2(O[C@@H](CCO)[C@H]([Si](C)(C)c3ccc(OC)cc3)[C@H]2C)c2cc(NC(=O)[C@H](C)O)ccc21	1.53	-0.474	-0.0061	-2.46 (inactive)	1.26	1.3	-0.242	0.254	0.147	-0.156	1.37	-3.03	0.256	0.929	-0.377	0.0279	0.0639	-0.21	1.2	0.175
